KKLEB cytotox: reduces viability of KKLEB cystic fibrosis airway cells; KKLEB CF airway cells viability, ATPlite luminescence, overnight; hits give low values; cells stimulated with P. aeruginosa culture filtrate; activity change (cytotoxicity), % at 5 µM; hit rate 0.36% among 360,000;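 active means corrected activity change at or below -50% at 5 µM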
HIF-2a inh: inhibitors of HIF-2a | hit rate 0.72% among 360,000 | inhibition, % at 18.8 µM | 786-0 RCC cells HIF-2a reporter, luciferase luminescence, overnight;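 active means inhibition of the luminescence signal of 40% or more relative to plate controls, in a single-dose primary screen at 18.75 µM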
CF NFkB block: cystic fibrosis NF-kB activation inhibition. KKLEB NF-kB-GFP reporter, PAF-induced, GFP fluorescence overnight. inhibition, % at 5 µM. hit rate 0.86% among 360,000. AID 588850;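 active means at least 50% inhibition at 5 µM, scaled per plate between neutral and stimulator controls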;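 further: PAF is a Pseudomonas aeruginosa culture filtrate used as stimulus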
TWEAK Fn14 block: inhibitors of TWEAK-Fn14 interaction signaling | TWEAK-stimulated Fn14 reporter cells, luciferase luminescence, 8 h | inhibition, % at 10 µM | hit rate 2% among 360,000; in the data active means inhibition above about 50%
TROY NFkB inh: TROY signaling inhibition; hit rate 0.98% among 360,000; inhibition, % at 10 µM; Q293 LMP1-TROYcd NF-kB luciferase reporter, 4 h;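 active means compounds whose plate-normalised and pattern-corrected inhibition of the luciferase reporter signal at the single screening dose is 50% or more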
Peg3 promoter: reduces Peg3 promoter-driven luciferase expression in HeLa; HeLa PEG-Prom luciferase reporter, luminescence, overnight; inhibition, % at 20 µM; hit rate 1.7% among 360,000; AID 588405;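 active means inhibition of at least 50% at 20 µM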
A number is an active result; i = inactive; nt = no result shown. Shown are actives, neighbours in structure and some others; about 4% of the full set was active somewhere.

SMILES	KKLEB cytotox	HIF-2a inh	CF NFkB block	TWEAK Fn14 block	TROY NFkB inh	Peg3 promoter
COc1ccc2nc3c(cc2c1)c(NC(=O)c1cccs1)nn3CC(C)C	i	i	i	51.2	i	i
O=C(Nc1cccc(Cl)c1)c1nc[nH]c1C(=O)NCCCNC(=O)c1[nH]cnc1C(=O)Nc1cccc(Cl)c1	i	i	i	i	i	57
c1ccc(-c2cnc(-c3ccccc3)nc2)cc1	i	i	i	66.9	i	i
CCC1Oc2ccc(C)cc2N(CC(=O)N(Cc2cccnc2)Cc2cccc(F)c2)C1=O (centres undefined)	i	i	i	i	i	i
Cc1cccc(/C=C\c2nc3ccccc3c(=O)[nH]2)c1	i	i	i	i	i	i
O=CNc1cc(-c2ccc(C(=O)NC3CC3)cc2)cn2c(-c3ccccc3)cnc12	i	i	i	i	i	60.6
COc1ccc(OC)c(N/C=C/C(=O)c2ccccc2)c1	-88	63	i	101	81	73
CCC(=O)OCC(=O)N=c1sccn1Cc1ccccc1Cl	i	i	i	i	i	i
CC(=O)Oc1ccc(C(=O)Nc2ccccc2NC(=O)c2ccc(OC(C)=O)cc2)cc1	i	i	i	i	i	i
Cc1cc(NC(=O)Nc2cccc([N+](=O)[O-])c2)no1	i	i	i	i	i	i
CN(C)C(=O)CCc1ccc2c3c([nH]c2c1)[C@]1(CCC2CCCC2)[C@@H](C(=O)N2CCOCC2)C[C@H](CC(=O)NCc2cccc(C(F)(F)F)c2)C(=O)N1CC3	i	i	i	i	i	i
Cc1csc(-c2cc(C(=O)NCc3cc(C(F)(F)F)cc(C(F)(F)F)c3)n[nH]2)c1	i	i	i	i	52.4	i
COc1cc(C=NNc2ccccc2)ccc1OC(=O)c1ccccc1	i	i	i	i	i	i
O=C(CN1C(=O)COc2ccccc21)N(Cc1cccnc1)Cc1cccc(F)c1	i	i	i	67.5	i	i
O=C(N[C@@H]1C/C=C\C[C@H](CC(=O)N(CCO)Cc2ccccc2)C(=O)NC[C@@H](c2ccccc2)OC1=O)OCC1c2ccccc2-c2ccccc21	i	i	i	i	i	i
Nc1cc(Nc2ccccc2)ccn1	i	i	i	i	i	i
Cc1cccc(OCC(=O)Nc2cc(S(=O)(=O)N3CCCCC3)ccc2N2CCN(C)CC2)c1	i	i	i	i	85	i
O=C(N/N=C/c1cccc(F)c1)c1c(O)c2ccccc2[nH]c1=O	-63.6	i	64.6	58.0	i	i
CN(C)CCNC(=O)c1cccc(NS(=O)(=O)c2ccc(Cl)c(Cl)c2)c1	i	i	i	i	i	i
COc1ccc(CC(N)c2csc(NC(=O)Nc3ccc(F)cc3)n2)cc1 (centres undefined)	i	i	i	i	i	54.9
O=C1Nc2ccccc2Nc2ccc([N+](=O)[O-])cc21	i	i	i	i	i	i
COc1ccc(CNC(=O)COC(=O)CCCOc2ccc(Cl)cc2Cl)cc1OC	i	i	i	i	i	i
COc1ccc(C(C)=O)cc1Cn1c(C)c(C(=O)NCCC#N)sc1=O	i	i	i	i	i	i
COc1ccc2nc(Nc3nc(C)c(C(C)=O)s3)sc2c1	i	i	i	64.0	i	i
O=C(Oc1c(Cl)cc(Cl)c2cccnc12)c1cccs1	i	i	i	109	i	i
SMILES	KKLEB cytotox	HIF-2a inh	CF NFkB block	TWEAK Fn14 block	TROY NFkB inh	Peg3 promoter
O=C(Nc1ccccc1)c1cc(C2CCCN(C(=O)C3CC3)C2)on1 (centres undefined)	i	i	i	93	76	i
CCOc1cc(C(=O)CSc2nnc(CNc3ccc(Cl)cc3)o2)ccc1NC(=O)CC	i	i	i	i	i	66
COc1cccc(CNc2nc3cc(-c4ccc(C)cc4)sc3c(=O)n2C)c1OC	i	i	i	i	i	i
Cc1cc(OCC(=O)Nc2ccc3oc(-c4ccncc4)nc3c2)ccc1Cl	i	i	i	i	i	53
O=C(Nc1ccc(-c2csc(Nc3ccccc3)n2)cc1)c1cc([N+](=O)[O-])cc(C(F)(F)F)c1	i	i	i	66.3	i	i
COc1ccc(N=C2C(=Nc3ccc(OC)cc3)N(c3ccccc3)C(=S)N2C(=O)c2ccc(Cl)cc2)cc1	i	i	i	65.6	i	i
C[C@@]12CCC=C[C@H]1[C@H](c1ccc3ccccc3c1)N(Cc1ccccc1)C2=O	i	i	i	i	i	i
Cc1c[nH]c2cccc(OCC(CNC(C)(C)C)OC(=O)c3ccccc3)c12 (centres undefined)	i	i	i	i	i	i
O=C(N/N=C/c1ccc(Cl)c([N+](=O)[O-])c1)c1cc(-c2ccccc2)nc2ccccc12	i	i	i	i	i	108
CN1/C(=C\C=Nc2ccc3ccccc3c2)C(C)(C)c2ccccc21	i	i	i	i	65.5	i
Cc1ccc2c(c1)[C@H]1[C@H](CO2)[C@H](c2ccccc2)[C@]2(C)C(=O)Nc3cc(F)ccc3C(=O)N12	i	i	i	i	i	68
CCOC(=O)C1(C)CCN1C(=O)c1cccc2ccccc12 (centres undefined)	i	i	i	i	i	i
CCOC(=O)COc1ccccc1/C=N/O	i	i	i	i	i	i
Cc1cc(F)ccc1-c1cc(C(=O)NCc2cc(C(F)(F)F)cc(C(F)(F)F)c2)[nH]n1	i	i	i	i	i	i
COc1cc2c(cc1NC(=O)c1cc(-c3cccnc3)nc3ccc(C)cc13)oc1ccccc12	i	i	i	i	i	63
Cn1cc(CN2CCC(C(=O)NC(c3ccc(-c4ccccc4)cc3)c3cnccn3)CC2)c2ccccc21 (centres undefined)	i	i	i	i	i	107
Cc1cccc(C)c1NC(=O)COC(=O)c1cc[n+]([O-])cc1	i	i	i	i	i	i
CN(C)c1ccc(N=C/C=C2\N(C)c3ccccc3C2(C)C)cc1	i	i	i	51.5	i	i
Cc1sc2nc(CN(C(=O)NC3CCCCC3)C3CCCCC3)[nH]c(=O)c2c1C	i	i	i	i	i	50
COC(=O)c1cc(N=CC2=C(O)CC(C)(C)CC2=O)cc(C(=O)OC)c1	i	i	i	i	i	i
NC(CCc1ccccc1)c1csc(NC(=O)Nc2cccc(C(F)(F)F)c2)n1 (centres undefined)	i	i	i	i	i	94.5
Cc1ccccc1NC(=O)N1CCCC(c2nc(-c3ccc(C(C)C)cc3)no2)C1 (centres undefined)	i	i	i	55.4	74.0	i
O=[N+]([O-])c1ccc(-c2cnc3ccccc3n2)cc1	i	i	i	i	i	i

Screens (PubChem)
